From PubChem BioAssay (NCI)
About 79,000 compounds went through this panel and 15% of them were active in at least one assay; those are over-represented in the sample as a whole. Unmarked numbers belong to inactive results. Calls of active or inactive are those of the source. Rule as the data show it: active = growth inhibition above about 70%; inactive = the rest.

Assays:
[1] = NCI Yeast Anticancer Drug Screen. Data for the rad50 strain (AID 155);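 also: 0% = growth of vehicle-only cultures of the same strain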; details: S. cerevisiae rad50 strain growth inhibition; at 50.0 µM; hits give high values
In short: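 A DNA repair-deficient yeast mutant serves as the test organism; compound-induced growth inhibition is calculated against vehicle-treated cells.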

[2] = NCI Yeast Anticancer Drug Screen. Data for the mec2-1 strain (AID 157); details: S. cerevisiae mec2-1 strain, at 50.0 µM, hits give high values
In short: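 Growth inhibition is read against vehicle-treated controls after compound exposure of the mec2-1 yeast strain, which is defective in DNA damage repair or cell cycle control.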

[3] = NCI Yeast Anticancer Drug Screen. Data for the sgs1 mgt1 strain (AID 161);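 also: 0% = growth of cultures given vehicle only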; details: S. cerevisiae sgs1 mgt1 strain, at 50.0 µM, hits give high values
In short: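 Compounds are added to genetically altered yeast, and growth is compared with cultures given vehicle alone to give percent inhibition.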

[4] = NCI Yeast Anticancer Drug Screen. Data for the cln2 rad14 strain (AID 165);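 also: 0% = growth equal to vehicle treated cultures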; details: S. cerevisiae cln2 rad14 strain, at 50.0 µM, hits give high values
In short: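 Growth inhibition, relative to vehicle-treated controls, is the read-out. The test organism is a yeast strain with defined genetic alterations, cln2 rad14.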

[5] = NCI Yeast Anticancer Drug Screen. Data for the bub3 strain (AID 167); details: S. cerevisiae bub3 mutant strain, at 50.0 µM, hits give high values
In short: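 Inhibition values come from growth of compound-treated mutant yeast normalised to vehicle-treated controls.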

[6] = NCI Yeast Anticancer Drug Screen. Data for the mlh1 rad18 strain (AID 175); details: S. cerevisiae mlh1 rad18 strain growth inhibition; at 50.0 µM; hits give high values
In short: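 Cells of a genetically altered yeast strain, deficient in DNA damage repair, were treated with compound. Their growth was then compared with that of vehicle-treated cultures to give inhibition.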

CCNC(CC(N)=O)C(=O)O (stereo unspecified)
growth inhibition [1]: -22.1%
growth inhibition [2]: -3.75%
growth inhibition [3]: 0.15%
growth inhibition [4]: -4.05%
growth inhibition [5]: -26.4%
growth inhibition [6]: -11.6%

CSc1ncnc2[nH]ncc12
growth inhibition [1]: 4.5%
growth inhibition [2]: 20.9%
growth inhibition [3]: -30.5%
growth inhibition [4]: -20.9%
growth inhibition [5]: -0.4%
growth inhibition [6]: -62.1%

COc1cc2c(cc1OC)C(N)CC2=O (stereo unspecified)
growth inhibition [1]: 3.15%
growth inhibition [2]: 1.4%
growth inhibition [3]: -7.25%
growth inhibition [4]: 3.65%
growth inhibition [5]: 0.5%
growth inhibition [6]: -75.3%

Cc1ccc(S(=O)(=O)N/N=C/c2cc(I)cc(I)c2O)cc1
growth inhibition [1]: 99.5% (active)
growth inhibition [2]: 99.3% (active)
growth inhibition [3]: 99.2% (active)
growth inhibition [4]: 99.4% (active)
growth inhibition [5]: 98.3% (active)
growth inhibition [6]: 99.1% (active)

CCC(O)C(C)[N+](=O)[O-] (stereo unspecified)
growth inhibition [1]: 28%
growth inhibition [2]: -1.85%
growth inhibition [3]: 7.45%
growth inhibition [4]: 6%
growth inhibition [5]: 1.75%
growth inhibition [6]: 3.75%

Cc1c2ccccc2c(C)n2c1nc1cc3ccccc3cc12
growth inhibition [1]: 9.8%
growth inhibition [2]: 11.9%
growth inhibition [3]: 11.8%
growth inhibition [4]: 8.55%
growth inhibition [5]: 4.65%
growth inhibition [6]: 28.6%

CC1=NN(c2ccc([N+](=O)[O-])cc2)C(=O)C1
growth inhibition [1]: 25.6%
growth inhibition [2]: 0.25%
growth inhibition [3]: 22.6%
growth inhibition [4]: 6.1%
growth inhibition [5]: 25.6%
growth inhibition [6]: 36.9%

CCOC(=O)C1=C(c2ccccc2)NC(c2ccccc2)=C(C(=O)OCC)c2c1c(=O)cc[nH]c2=O
growth inhibition [1]: -19.6%
growth inhibition [2]: 1.45%
growth inhibition [3]: 18.1%
growth inhibition [4]: 18.2%
growth inhibition [5]: -9.9%
growth inhibition [6]: 2.35%

CC(CN1CCCC1)OC(=O)C(c1ccccc1)C1CCCC1 (stereo unspecified)
growth inhibition [1]: 6.15%
growth inhibition [2]: -20.9%
growth inhibition [3]: 20.1%
growth inhibition [4]: -50.2%
growth inhibition [5]: -4.85%
growth inhibition [6]: -14.2%

C=CCN1C(=O)C(c2ccccc2)(c2ccccc2)NC1=S
growth inhibition [1]: 1.7%
growth inhibition [2]: -32.9%
growth inhibition [3]: -32.1%
growth inhibition [4]: -20.1%
growth inhibition [5]: -30.6%
growth inhibition [6]: -41.1%

O=Cc1c(O)ccc2ccc3ccccc3c12
growth inhibition [1]: 16.1%
growth inhibition [2]: 7.25%
growth inhibition [3]: 10.1%
growth inhibition [4]: -32.7%
growth inhibition [5]: -7.7%
growth inhibition [6]: 16.4%

COc1cc(C)c(N)cc1N
growth inhibition [1]: -2.7%
growth inhibition [2]: -16.9%
growth inhibition [3]: 11.3%
growth inhibition [4]: -14%
growth inhibition [5]: -1%
growth inhibition [6]: 15.7%

CCc1ccc(NC(=O)C(c2ccccc2)c2ccccc2)cc1
growth inhibition [1]: 8.6%
growth inhibition [2]: 13.3%
growth inhibition [3]: 2.35%
growth inhibition [4]: 11.8%
growth inhibition [5]: 20.6%
growth inhibition [6]: -9.1%

Cc1nc2ccc(N)cc2oc1=O
growth inhibition [1]: 6.55%
growth inhibition [2]: 15.1%
growth inhibition [3]: 15.2%
growth inhibition [4]: -28.9%
growth inhibition [5]: 0.8%
growth inhibition [6]: 9.35%

CCOC(=O)c1ccc(OC(=O)Nc2ccccc2)cc1
growth inhibition [1]: -2.2%
growth inhibition [2]: 6%
growth inhibition [3]: 1.15%
growth inhibition [4]: -12.4%
growth inhibition [5]: -2.8%
growth inhibition [6]: -28.1%

CCSc1cc2c(cc1O)CC[C@@H]1[C@@H]2CC[C@]2(C)[C@@H](O)CC[C@@H]12
growth inhibition [1]: -6.6%
growth inhibition [2]: -18.1%
growth inhibition [3]: -6.95%
growth inhibition [4]: -7.5%
growth inhibition [5]: 22.4%
growth inhibition [6]: -27.6%

CC(C)=CC1CCc2ccccc2N1S(=O)(=O)c1ccc(C)cc1 (stereo unspecified)
growth inhibition [1]: 31.8%
growth inhibition [2]: 0.25%
growth inhibition [3]: -14.9%
growth inhibition [4]: -8.7%
growth inhibition [5]: -31.7%
growth inhibition [6]: -22.6%

CCOC(=O)C(C)N1CCCCCCC1 (stereo unspecified)
growth inhibition [1]: -19.9%
growth inhibition [2]: -13.5%
growth inhibition [3]: -2.3%
growth inhibition [4]: -26.2%
growth inhibition [5]: -6.15%
growth inhibition [6]: -0.8%

CC1=CC(=O)C(CN(C)C)(CN(C)C)C(C)(C)C1
growth inhibition [1]: 4.85%
growth inhibition [2]: 9.35%
growth inhibition [3]: 7.65%
growth inhibition [4]: 0.25%
growth inhibition [5]: -1.65%
growth inhibition [6]: 13.1%

c1ccc(-c2[nH]nc3nc4c(nc23)CCCC4)cc1
growth inhibition [1]: 7.4%
growth inhibition [2]: -5.3%
growth inhibition [3]: -5.1%
growth inhibition [4]: -32.9%
growth inhibition [5]: -33%
growth inhibition [6]: 6.6%

CC(=O)n1oc2c(Br)cc(Br)cc2c1=O
growth inhibition [1]: -0.75%
growth inhibition [2]: 2.85%
growth inhibition [3]: 3.7%
growth inhibition [4]: -2.55%
growth inhibition [5]: -1.05%
growth inhibition [6]: 15.1%

COc1ccccc1C(OC)c1ccccc1C(=O)O (stereo unspecified)
growth inhibition [1]: -10.9%
growth inhibition [2]: -17.1%
growth inhibition [3]: -1.4%
growth inhibition [4]: -12.5%
growth inhibition [5]: -4.7%
growth inhibition [6]: -16.1%

Nc1ncnc2c1cnn2Cc1ccccc1
growth inhibition [1]: 4.9%
growth inhibition [2]: -7.3%
growth inhibition [3]: 4.65%
growth inhibition [4]: -3.75%
growth inhibition [5]: 21.2%
growth inhibition [6]: 2.35%

C(=N\N1CCN(/N=C/c2c[nH]c3ccccc23)CC1)/c1c[nH]c2ccccc12
growth inhibition [1]: 10.3%
growth inhibition [2]: -11.5%
growth inhibition [3]: -12.8%
growth inhibition [4]: -1.05%
growth inhibition [5]: 0.7%
growth inhibition [6]: -3.05%

CC1=CC(N)C2CC1C2(C)C (stereo unspecified)
growth inhibition [1]: -9.3%
growth inhibition [2]: -17.1%
growth inhibition [3]: -29.1%
growth inhibition [4]: -37.6%
growth inhibition [5]: -2.2%
growth inhibition [6]: -1.65%

Cn1cnc([N+](=O)[O-])c1Sc1ccccc1C(=O)O
growth inhibition [1]: -2.7%
growth inhibition [2]: -0.15%
growth inhibition [3]: -23.1%
growth inhibition [4]: 23.6%
growth inhibition [5]: -0.35%
growth inhibition [6]: -12.1%

CC(C)CSc1nc(N)nc2c1ncn2CC(C)C
growth inhibition [1]: -8.65%
growth inhibition [2]: -6.4%
growth inhibition [3]: 32.7%
growth inhibition [4]: -21.7%
growth inhibition [5]: 29.4%
growth inhibition [6]: 18.9%

O=C1CCCCC1CN1CCOCC1 (stereo unspecified)
growth inhibition [1]: -37.5%
growth inhibition [2]: -24.2%
growth inhibition [3]: -5.3%
growth inhibition [4]: -6.45%
growth inhibition [5]: -22.1%
growth inhibition [6]: -16.4%

CCCCCCCCNCC(=O)O
growth inhibition [1]: -20%
growth inhibition [2]: -21.6%
growth inhibition [3]: -5.35%
growth inhibition [4]: 3.05%
growth inhibition [5]: -13.1%
growth inhibition [6]: -12.9%

ClC12CCC(Cl)(CC1)CC2
growth inhibition [1]: 10.5%
growth inhibition [2]: 0.65%
growth inhibition [3]: -3.95%
growth inhibition [4]: -50.6%
growth inhibition [5]: -10.7%
growth inhibition [6]: -7.95%

N#C/C(=C\c1cccc(Br)c1)c1nc2ccccc2c(=O)[nH]1
growth inhibition [1]: 5.75%
growth inhibition [2]: 4.4%
growth inhibition [3]: 0.2%
growth inhibition [4]: 1.55%
growth inhibition [5]: -14.4%
growth inhibition [6]: -35.4%

O=C(O)Cc1n[nH]c(=O)c2ccccc12
growth inhibition [1]: -21.1%
growth inhibition [2]: -5.2%
growth inhibition [3]: -0.45%
growth inhibition [4]: -2.75%
growth inhibition [5]: -25.9%
growth inhibition [6]: -7.7%

O=c1nc(NCCc2c[nH]c3ccccc23)ccn1C1OC(CO)C(O)C1O (stereo unspecified)
growth inhibition [1]: 19.1%
growth inhibition [2]: 4.5%
growth inhibition [3]: 2.35%
growth inhibition [4]: 15.1%
growth inhibition [5]: -1.45%
growth inhibition [6]: 7.25%

COc1ccc(/C=C(\C2=NC(=O)CS2)c2nc3ccccc3[nH]2)cc1
growth inhibition [1]: -0.35%
growth inhibition [2]: -4.2%
growth inhibition [3]: -20.1%
growth inhibition [4]: -3.9%
growth inhibition [5]: -20.4%
growth inhibition [6]: -24.9%

Clc1ccc(CN2COc3c(ccc4ccccc34)C2)cc1Cl
growth inhibition [1]: 1.65%
growth inhibition [2]: 15.2%
growth inhibition [3]: 17.6%
growth inhibition [4]: 9.65%
growth inhibition [5]: 7.1%
growth inhibition [6]: 13.8%

O=S1(=O)C(Cl)=C(O)c2ccccc21
growth inhibition [1]: 13.4%
growth inhibition [2]: 6.5%
growth inhibition [3]: -2.05%
growth inhibition [4]: -22.6%
growth inhibition [5]: -7.7%
growth inhibition [6]: 11.4%

COC1OC(CCl)C(Cl)C(Cl)C1O (stereo unspecified)
growth inhibition [1]: 17.7%
growth inhibition [2]: -7.85%
growth inhibition [3]: 4.55%
growth inhibition [4]: -44.2%
growth inhibition [5]: 5.9%
growth inhibition [6]: 4.8%

COc1cc(/C=C(\C#N)C(=O)c2ccccc2)ccc1O
growth inhibition [1]: -13.8%
growth inhibition [2]: -18.1%
growth inhibition [3]: -11.9%
growth inhibition [4]: 5.4%
growth inhibition [5]: -27.5%
growth inhibition [6]: 3.05%

N#Cc1nc(CCC(C(=O)O)N2C(=O)c3ccccc3C2=O)oc1N (stereo unspecified)
growth inhibition [1]: 3.55%
growth inhibition [2]: 15.2%
growth inhibition [3]: -12.1%
growth inhibition [4]: -0.55%
growth inhibition [5]: -9.15%
growth inhibition [6]: -46.9%

CSc1nc[nH]c1C(N)=S
growth inhibition [1]: -13.1%
growth inhibition [2]: 3%
growth inhibition [3]: 2.6%
growth inhibition [4]: -7.4%
growth inhibition [5]: -24.4%
growth inhibition [6]: 8.7%

O=C1O/C(=C/c2ccc(O)cc2)c2ccccc21
growth inhibition [1]: 0.9%
growth inhibition [2]: -26.9%
growth inhibition [3]: -4.1%
growth inhibition [4]: -15.1%
growth inhibition [5]: 6.9%
growth inhibition [6]: -11.4%
